Experimental data taken from PubChem BioAssay AID1159580 (chemical genetic matrix, 2015).
“And” between values parts separate entries of the source, which are not always exact repeats. Equal values may be shown once. Out of some 5,500 compounds screened, about 2,000 (36%) were called active. Not shown: some 18% with an inconclusive outcome. Rule as the data show it: active = normalized growth mostly below about 0.91 (no sharp cut-off); inconclusive = no clear call, values can overlap the other calls; inactive = mostly above about 0.92. This is one part of the list.

Assay: chemical genetic growth profiling, strain panel (AID 1159580);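 also: tested at 20 µM; growth read once vehicle control cultures reached saturation at 30 °C; 1 = growth at the plate median or of vehicle wells; lower values mean less growth of the strain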
Conditions: growth OD

Measured: normalized growth

Nc1c2c(nc3ccccc13)CCCC2
inactive: S. cerevisiae deletion strains, locus YKL068W, hits give low values 1.01 | S. cerevisiae deletion strains, locus YKL085W, strain MDH1 (second series), hits give low values 1.01 | S. cerevisiae deletion strains, locus YKL085W, strain MDH1, hits give low values 1.01 | S. cerevisiae deletion strains, locus YKL160W, strain elf1, hits give low values 1.01 | S. cerevisiae deletion strains, locus YKL190W, strain CNB1, hits give low values 1.02 | S. cerevisiae deletion strains, locus YKR001C, strain vps1, hits give low values 0.998 | S. cerevisiae deletion strains, locus YKR026C, strain gcn3, hits give low values 0.986 | S. cerevisiae deletion strains, locus YKR091W, strain srl3, hits give low values 0.994 | S. cerevisiae deletion strains, locus YLL001W, strain dnm1, hits give low values 0.989 | S. cerevisiae deletion strains, locus YLL026W, hits give low values 0.99 | S. cerevisiae deletion strains, locus YLL041C, strain sdh2, hits give low values 0.982 | S. cerevisiae deletion strains, locus YLR027C, strain aat2, hits give low values 0.984 | S. cerevisiae deletion strains, locus YLR039C, strain RIC1, hits give low values 1.09 | S. cerevisiae deletion strains, locus YLR058C, strain SHM2, hits give low values 1.02 | S. cerevisiae deletion strains, locus YLR102C, strain apc9, hits give low values 1.01 | S. cerevisiae deletion strains, locus YLR113W, strain HOG1, hits give low values 1.02 | S. cerevisiae deletion strains, locus YLR221C, strain rsa3, hits give low values 0.963 | S. cerevisiae deletion strains, locus YLR258W, strain gsy2, hits give low values 1 | S. cerevisiae deletion strains, locus YLR262C, strain YPT6 (second series), hits give low values 1.01 | S. cerevisiae deletion strains, locus YLR262C, strain YPT6, hits give low values 1.1 | S. cerevisiae deletion strains, locus YLR268W, strain sec22, hits give low values 1.01 | S. cerevisiae deletion strains, locus YLR320W, strain mms22, hits give low values 0.947 | S. cerevisiae deletion strains, locus YLR330W, strain CHS5, hits give low values 1.01 | S. cerevisiae deletion strains, locus YLR342W, strain FKS1 (second series), hits give low values 1 | S. cerevisiae deletion strains, locus YLR342W, strain FKS1, hits give low values 0.999 | S. cerevisiae deletion strains, locus YLR357W, strain rsc2, hits give low values 0.994 | S. cerevisiae deletion strains, locus YLR370C, strain arc18, hits give low values 1.01 | S. cerevisiae deletion strains, locus YLR371W, strain rom2, hits give low values 1.03 | S. cerevisiae deletion strains, locus YLR384C, strain iki3, hits give low values 0.99 | S. cerevisiae deletion strains, locus YLR418C, strain cdc73, hits give low values 1.03 | S. cerevisiae deletion strains, locus YML016C, strain PPZ1, hits give low values 1.01 | S. cerevisiae deletion strains, locus YML032C, strain rad52, hits give low values 1.01 | S. cerevisiae deletion strains, locus YML120C, strain ndi1, hits give low values 1 | S. cerevisiae deletion strains, locus YML124C, strain tub3, hits give low values 1.02 | S. cerevisiae deletion strains, locus YMR058W, strain fet3, hits give low values 0.979 | S. cerevisiae deletion strains, locus YMR078C, strain ctf18, hits give low values 1.02 | S. cerevisiae deletion strains, locus YMR125W, strain sto1, hits give low values 1.01 | S. cerevisiae deletion strains, locus YMR129W, hits give low values 0.99 | S. cerevisiae deletion strains, locus YMR205C, strain PFK2, hits give low values 1.01 | S. cerevisiae deletion strains, locus YMR223W, strain ubp8, hits give low values 1.01 | S. cerevisiae deletion strains, locus YMR231W, strain pep5, hits give low values 0.976 | S. cerevisiae deletion strains, locus YMR263W, strain SAP30, hits give low values 1.01 | S. cerevisiae deletion strains, locus YMR307W, strain GAS1, hits give low values 0.999 | S. cerevisiae deletion strains, locus YNL067W, strain RPL9B, hits give low values 0.998 | S. cerevisiae deletion strains, locus YNL071W, strain lat1, hits give low values 1 | S. cerevisiae deletion strains, locus YNL128W, strain TEP1, hits give low values 1.01 | S. cerevisiae deletion strains, locus YNL153C, strain GIM3, hits give low values 0.994 | S. cerevisiae deletion strains, locus YNL175C, strain NOP13, hits give low values 0.99 | S. cerevisiae deletion strains, locus YNL183C, strain NPR1, hits give low values 0.954 | S. cerevisiae deletion strains, locus YNL197C, strain WHI3, hits give low values 1.01 | S. cerevisiae deletion strains, locus YNL209W, strain ssb2, hits give low values 1.01 | S. cerevisiae deletion strains, locus YNL224C, strain SQS1, hits give low values 0.995 | S. cerevisiae deletion strains, locus YNL233W, strain BNI4, hits give low values 0.999 | S. cerevisiae deletion strains, locus YNL250W, strain rad50, hits give low values 1.03 | S. cerevisiae deletion strains, locus YNL271C, strain bni1, hits give low values 1.02 | S. cerevisiae deletion strains, locus YNL298W, strain CLA4, hits give low values 1.02 | S. cerevisiae deletion strains, locus YNL307C, strain MCK1, hits give low values 1.02 | S. cerevisiae deletion strains, locus YNL322C, strain KRE1 (second series), hits give low values 1.01 | S. cerevisiae deletion strains, locus YNL322C, strain KRE1, hits give low values 1.01 | S. cerevisiae deletion strains, locus YNR049C, strain mso1, hits give low values 0.975 | S. cerevisiae deletion strains, locus YNR052C, strain pop2, hits give low values 1 | S. cerevisiae deletion strains, locus YOL006C, strain TOP1, hits give low values 1.05 | S. cerevisiae deletion strains, locus YOL012C, strain htz1 0.82 | S. cerevisiae deletion strains, locus YOL147C, strain pex11, hits give low values 1.01 | S. cerevisiae deletion strains, locus YOR001W, strain rrp6, hits give low values 0.925 | S. cerevisiae deletion strains, locus YOR061W, strain CKA2, hits give low values 1.02 | S. cerevisiae deletion strains, locus YOR069W, strain VPS5, hits give low values 1.01 | S. cerevisiae deletion strains, locus YOR070C, strain gyp1, hits give low values 0.975 | S. cerevisiae deletion strains, locus YOR080W, strain dia2, hits give low values 0.969 | S. cerevisiae deletion strains, locus YOR083W, strain WHI5 (second series), hits give low values 0.962 | S. cerevisiae deletion strains, locus YOR083W, strain WHI5, hits give low values 0.994 | S. cerevisiae deletion strains, locus YOR106W, strain vam3, hits give low values 0.997 | S. cerevisiae deletion strains, locus YOR136W, strain idh2, hits give low values 1.02 | S. cerevisiae deletion strains, locus YOR144C, strain elg1, hits give low values 1.02 | S. cerevisiae deletion strains, locus YOR184W, strain ser1, hits give low values 1.04 | S. cerevisiae deletion strains, locus YOR231W, strain MKK1, hits give low values 0.985 | S. cerevisiae deletion strains, locus YOR265W, strain rbl2, hits give low values 0.99 | S. cerevisiae deletion strains, locus YOR270C, strain vph1, hits give low values 0.888 | S. cerevisiae deletion strains, locus YOR290C, strain snf2, hits give low values 0.971 | S. cerevisiae deletion strains, locus YOR316C, strain cot1, hits give low values 1.02 | S. cerevisiae deletion strains, locus YPL051W, strain arl3, hits give low values 0.951 | S. cerevisiae deletion strains, locus YPL055C, strain LGE1, hits give low values 1.02 and 0.992 | S. cerevisiae deletion strains, locus YPL078C, strain atp4, hits give low values 1.02 | S. cerevisiae deletion strains, locus YPL106C, strain sse1, hits give low values 0.982 | S. cerevisiae deletion strains, locus YPL240C, strain hsp82, hits give low values 0.987 | S. cerevisiae deletion strains, locus YPL241C, strain CIN2, hits give low values 1.01 | S. cerevisiae deletion strains, locus YPL256C, strain CLN2, hits give low values 0.995 | S. cerevisiae deletion strains, locus YPR119W, strain clb2, hits give low values 1.01 | S. cerevisiae deletion strains, locus YPR141C, strain kar3, hits give low values 1.01 | S. cerevisiae deletion strains, locus YPR163C, strain tif3, hits give low values 1.01 | S. cerevisiae deletion strains, locus YPR167C, strain met16, hits give low values 1.02 | S. cerevisiae deletion strains, strain wtn01, hits give low values 1.02 | S. cerevisiae strains, strain wild type, hits give low values 1.02
active: S. cerevisiae deletion strains, locus YNL248C, strain rpa49, hits give low values 0.84
